These results are taken from PubChem BioAssay (NCI).

Assay in all cases: NCI-60 one-dose screen, 48 h (100 = growth as untreated, 0 = no growth, -100 = all killed)
Details in all cases: 10 µM unless noted

Experiment [1] concerns T-47D breast.
For experiment [2], the system named is BT-549 breast.
The subject of experiment [3] is MDA-MB-435 melanoma.
Experiment [4] deals with SW-620 colon.
Experiment [5] concerns MCF7 breast.
For experiment [6], the system named is HCT-116 colon.
Experiment [7] relates to HCC-2998 colon.
The subject of experiment [8] is KM12 colon.

Several values for one entry are separate records, joined by “and”; a condition that tells them apart may be missing. Equal entries are not always repeated. This is part of a sample that, as a whole, favours compounds with a hit. Of some 83,000 tested, about 20% had one in any assay.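 Assay: single dose, 48 h. Readout: percent growth (0 = no net growth; negative = cell death). Active: <10.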 Values without a mark were called inactive. Activity calls are given as the source filed them.

For `O=C1C(=C(O)c2ccccc2)C(=O)c2ccccc21`, the growth is 103% in experiment [1]; 95.7% in experiment [2]; 103% in experiment [3]; 111% in experiment [4]; 102% in experiment [5]; 102% in experiment [6]. In addition, the values for the growth in experiment [7] and in experiment [8] were 109% and 104%, respectively.
For the compound `CN(C)C(=O)c1cc2cnc(Nc3ccc(-c4csc5c(=S)cc(N6CCOCC6)oc45)cc3)nc2n1C1CCCC1`, the growth in experiment [1] was -3.44% (active); in experiment [2], 9.89% (active); in experiment [3], 17.3%; in experiment [4] it was 4.89% (active); in experiment [5] it was -5.27% (active); in experiment [6] it was 2.89% (active). Also, the figures for the growth in experiment [7] and in experiment [8] were 8.51% (active) and 6.53% (active), respectively.
Regarding `COc1cc(C(=O)c2ccccc2C(=O)O)c(OC)c2c1CCCC2`, the growth was 90.9% and 95.7% in experiment [1]; 95.8% and 101% in experiment [2]; 100% and 107% in experiment [3]; 98.2% and 106% in experiment [4]; 97.4% and 99.5% in experiment [5]; 95.6% and 95.4% in experiment [6]. Further, the growth in experiment [7] is 107% and 101%; in experiment [8], 98.7% and 104%.
Take `C=C(CNCCO)[C@@H]1CC[C@]2(CO)CC[C@]3(C)[C@H](CC[C@@H]4[C@@]5(C)CCC(NCCc6ccc(O)cc6)C(C)(C)[C@@H]5CC[C@]43C)[C@@H]12` (some centres undefined): the growth in experiment [1] was -66.1% (active); in experiment [2], -79.2% (active); in experiment [3], -95.5% (active); in experiment [4] it was -75.1% (active); in experiment [5] it was -73.4% (active); in experiment [6], -94.4% (active). In addition, the growth was -94.8% (active) in experiment [7] and -81.2% (active) in experiment [8].
As to `O=C(Nc1ccc2ncsc2c1)c1csc(Nc2ccc3[nH]ncc3c2)n1`, the growth in experiment [1] was 36.4%; in experiment [2], 73.4%; in experiment [3] it was -27.1% (active); in experiment [4], 20.9%; in experiment [5] it was 21.6%; in experiment [6], 47.5%. The growth in experiment [7] is 72.5%; in experiment [8], 30.9%.
For the compound `N#Cc1c(N)nnn1Cc1cc(=O)oc2ccc(O)cc12`, the growth is 98% in experiment [1]; 111% in experiment [2]; 105% in experiment [3]; 104% in experiment [4]; 96.8% in experiment [5]; 89.3% in experiment [6]. Also, the results for the growth in experiment [7] and in experiment [8] were 110% and 107%, respectively.
As to `O=C1C=C(Nc2ccccc2)c2ncccc2C1=O`, the growth is -48.3% (active) in experiment [1]; -94.4% (active) in experiment [2]; -95.3% (active) in experiment [3]; -70.6% (active) in experiment [4]; -52.2% (active) in experiment [5]; -87.9% (active) in experiment [6]. For the same compound, the results for the growth in experiment [7] and in experiment [8] were -89.1% (active) and -67.3% (active), respectively.
As for `O=C(N=Nc1c(O)[nH]c2ccccc12)Nc1ccc(Br)cc1`, the growth was 91.6% in experiment [1]; 89% in experiment [2]; 90.4% in experiment [3]; 91.6% in experiment [4]; 79.1% in experiment [5]; 88.6% in experiment [6]. Further, the growth in experiment [7] is 104%; in experiment [8] it was 92.4%.
Consider `Cc1nc2cccc(NCCCCC(=O)NO)c2c(=O)n1-c1ccccc1`, for which the growth in experiment [1] was 54.5%; in experiment [2] it was 86.8%; in experiment [3], 53.8%; in experiment [4] it was 47.5%; in experiment [5] it was 57.9%; in experiment [6], 27.3%. The growth in experiment [7] is 82%; in experiment [8], 73.8%.
As to `COc1cc2ncnc(Nc3ccc(F)c(Cl)c3)c2cc1OCC(=O)N1CCCCC1`, the growth was 43.6% in experiment [1]; 94.4% in experiment [2]; 95.3% in experiment [3]; 104% in experiment [4]; 82.6% in experiment [5]; 79.6% in experiment [6]. In addition, the growth was 92.7% in experiment [7] and 95.4% in experiment [8].
On to `COC(=O)c1nc(-c2ccccc2)oc1S(=O)(=O)N(C)CCO`, for which the growth in experiment [1] is 44.5%; in experiment [2], 72.5%; in experiment [3], 60.9%; in experiment [4], 40.4%; in experiment [5], 47.8%; in experiment [6], 46.7%. The growth in experiment [7] is 99.4%; in experiment [8] it was 89.4%.
Regarding `CCOC(=O)C1=C(C)NC(=O)NC1c1c(Cl)n(-c2ccccc2)c2ccccc12` (centres undefined), the growth is 90.4% in experiment [1]; 70.4% in experiment [2]; 54% in experiment [3]; 83.2% in experiment [4]; 87.9% in experiment [5]; 69.1% in experiment [6]. Besides, the growth in experiment [7] was 91.8%; in experiment [8], 92.3%.
With `O=C(Nc1ncc(Cc2cccc(C(F)(F)F)c2)s1)c1ccc2c(c1)OCCO2`, the growth in experiment [1] is 42.5%; in experiment [2], 35.8%; in experiment [3] it was 3.47% (active); in experiment [4] it was 37%; in experiment [5] it was 13.9%; in experiment [6], 10.9%. For the same compound, the figures for the growth in experiment [7] and in experiment [8] were 20.3% and 11.1%, respectively.
